What all share (assay): PBM; 200 nM protein, PBS
Holding throughout (conditions): dsDNA, one strand shown

The target of assay [1] is HESX1 (Homo sapiens, UniProt Q9UBX0 95-180, R165K).
The target of assay [2] is SHOX (Homo sapiens, UniProt O15266 103-189).
The target of assay [3] is ALX4 (Homo sapiens, UniProt Q9H161 200-286, Q225E).
Assay [4] concerns the target HESX1 (Homo sapiens, UniProt Q9UBX0 95-180).
Assay [5] has as its target MSX2 (Homo sapiens, UniProt P35548 130-214, R199I).
Assay [6] deals with ALX1 (Homo sapiens, UniProt Q15699 118-204, L144V).
Chain of ALX1 (Homo sapiens, UniProt Q15699 118-204, L144V) (Q15699 118-204 L144V): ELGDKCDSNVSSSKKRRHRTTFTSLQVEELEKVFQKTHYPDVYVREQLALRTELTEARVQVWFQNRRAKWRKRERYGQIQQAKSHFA
For assay [7], the target named is ALX3 (Homo sapiens, UniProt O95076 139-225, N203Q).
Chain of ALX3 (Homo sapiens, UniProt O95076 139-225, N203Q) (O95076 139-225 N203Q): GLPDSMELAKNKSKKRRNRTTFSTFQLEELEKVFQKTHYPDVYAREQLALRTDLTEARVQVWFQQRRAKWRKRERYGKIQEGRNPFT
For assay [8], the target named is SHOX (Homo sapiens, UniProt O15266 103-189, R173C).
Chain of SHOX (Homo sapiens, UniProt O15266 103-189, R173C) (O15266 103-189 R173C): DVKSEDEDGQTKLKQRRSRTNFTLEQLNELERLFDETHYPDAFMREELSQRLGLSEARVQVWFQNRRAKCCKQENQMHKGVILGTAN
The target in assay [9] is ALX1 (Homo sapiens, UniProt Q15699 118-204, L144R).
Chain of ALX1 (Homo sapiens, UniProt Q15699 118-204, L144R) (Q15699 118-204 L144R): as the sequence (Q15699 118-204 L144V) above, with V27R counted along it
In assay [10] the target is ALX3 (Homo sapiens, UniProt O95076 139-225).
Chain of ALX3 (Homo sapiens, UniProt O95076 139-225) (O95076 139-225): as the sequence (O95076 139-225 N203Q) above, with Q65N counted along it
The target of assay [11] is PROP1 (Homo sapiens, UniProt O75360 56-141).
Chain of PROP1 (Homo sapiens, UniProt O75360 56-141) (O75360 56-141): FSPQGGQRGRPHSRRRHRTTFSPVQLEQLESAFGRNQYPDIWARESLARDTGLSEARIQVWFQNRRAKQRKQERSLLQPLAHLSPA
The target of assay [12] is HESX1 (Homo sapiens, UniProt Q9UBX0 95-180, R109Q).
Chain of HESX1 (Homo sapiens, UniProt Q9UBX0 95-180, R109Q) (Q9UBX0 95-180 R109Q): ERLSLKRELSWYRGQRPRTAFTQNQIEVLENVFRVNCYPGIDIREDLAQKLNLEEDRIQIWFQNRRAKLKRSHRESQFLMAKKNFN
Assay [13] deals with PROP1 (Homo sapiens, UniProt O75360 56-141, R99H).
Chain of PROP1 (Homo sapiens, UniProt O75360 56-141, R99H) (O75360 56-141 R99H): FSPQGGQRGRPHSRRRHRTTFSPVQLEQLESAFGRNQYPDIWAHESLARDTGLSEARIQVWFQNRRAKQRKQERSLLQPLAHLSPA
Assay [14] has as its target ALX3 (Homo sapiens, UniProt O95076 139-225, L168Q).
In assay [15] the target is HESX1 (Homo sapiens, UniProt Q9UBX0 95-180, P111T).
Chain of HESX1 (Homo sapiens, UniProt Q9UBX0 95-180, P111T) (Q9UBX0 95-180 P111T): as the sequence (Q9UBX0 95-180 R109Q) above, with Q15R, P17T counted along it
For assay [16], the target named is ALX3 (Homo sapiens, UniProt O95076 139-225, L168V).
Chain of ALX3 (Homo sapiens, UniProt O95076 139-225, L168V) (O95076 139-225 L168V): as the sequence (O95076 139-225 N203Q) above, with L30V, Q65N counted along it
Assay [17] concerns the target PROP1 (Homo sapiens, UniProt O75360 56-141, F88S).
Assay [18] concerns the target HESX1 (Homo sapiens, UniProt Q9UBX0 95-180, F115L).
Assay [19] addresses ALX1 (Homo sapiens, UniProt Q15699 118-204).
The target in assay [20] is ALX3 (Homo sapiens, UniProt O95076 139-225, N203S).
Chain of ALX3 (Homo sapiens, UniProt O95076 139-225, N203S) (O95076 139-225 N203S): as the sequence (O95076 139-225 N203Q) above, with Q65S counted along it

Chain of SHOX (Homo sapiens, UniProt O15266 103-189) (O15266 103-189): as the sequence (O15266 103-189 R173C) above, with C71R counted along it
Chain of HESX1 (Homo sapiens, UniProt Q9UBX0 95-180, R165K) (Q9UBX0 95-180 R165K): as the sequence (Q9UBX0 95-180 R109Q) above, with Q15R, R71K counted along it
Chain of ALX3 (Homo sapiens, UniProt O95076 139-225, L168Q) (O95076 139-225 L168Q): as the sequence (O95076 139-225 N203Q) above, with L30Q, Q65N counted along it
Chain of HESX1 (Homo sapiens, UniProt Q9UBX0 95-180, F115L) (Q9UBX0 95-180 F115L): as the sequence (Q9UBX0 95-180 R109Q) above, with Q15R, F21L counted along it
Chain of ALX1 (Homo sapiens, UniProt Q15699 118-204) (Q15699 118-204): as the sequence (Q15699 118-204 L144V) above, with V27L counted along it
Chain of HESX1 (Homo sapiens, UniProt Q9UBX0 95-180) (Q9UBX0 95-180): as the sequence (Q9UBX0 95-180 R109Q) above, with Q15R counted along it
Chain of PROP1 (Homo sapiens, UniProt O75360 56-141, F88S) (O75360 56-141 F88S): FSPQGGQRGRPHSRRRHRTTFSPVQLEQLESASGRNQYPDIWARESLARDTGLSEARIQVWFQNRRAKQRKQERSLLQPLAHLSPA
Chain of ALX4 (Q9H161 200-286 Q225E): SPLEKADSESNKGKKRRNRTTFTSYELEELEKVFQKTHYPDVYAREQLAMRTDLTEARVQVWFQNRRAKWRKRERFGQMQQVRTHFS
Chain of MSX2 (P35548 130-214 R199I): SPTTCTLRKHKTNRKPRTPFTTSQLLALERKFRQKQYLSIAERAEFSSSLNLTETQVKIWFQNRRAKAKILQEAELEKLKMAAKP

For ATTAATTG, the binding signal in assay [1] was 13 upbm affinity estimate (log intensity, higher = more binding, comparable within an allelic series); in [2], 12.3 upbm affinity estimate (log intensity, higher = more binding, comparable within an allelic series); in [3], 13.8 upbm affinity estimate (log intensity, higher = more binding, comparable within an allelic series); in [4] it was 12.9 upbm affinity estimate (log intensity, higher = more binding, comparable within an allelic series); in assay [5] it was 13.1 upbm affinity estimate (log intensity, higher = more binding, comparable within an allelic series); in assay [6], 12.1 upbm affinity estimate (log intensity, higher = more binding, comparable within an allelic series). Besides, the binding signal in [7] was 8.48 upbm affinity estimate (log intensity, higher = more binding, comparable within an allelic series); in assay [8], 9.84 upbm affinity estimate (log intensity, higher = more binding, comparable within an allelic series); in assay [9], 11.7 upbm affinity estimate (log intensity, higher = more binding, comparable within an allelic series); in [10], 12.7 upbm affinity estimate (log intensity, higher = more binding, comparable within an allelic series); in [11], 11.7 upbm affinity estimate (log intensity, higher = more binding, comparable within an allelic series); in assay [12], 9.92 upbm affinity estimate (log intensity, higher = more binding, comparable within an allelic series). For the same sequence, the binding signal in assay [13] is 12 upbm affinity estimate (log intensity, higher = more binding, comparable within an allelic series); in assay [14] it was 11 upbm affinity estimate (log intensity, higher = more binding, comparable within an allelic series); in assay [15] it was 11.6 upbm affinity estimate (log intensity, higher = more binding, comparable within an allelic series); in [16] it was 10.5 upbm affinity estimate (log intensity, higher = more binding, comparable within an allelic series); in [17], 8 upbm affinity estimate (log intensity, higher = more binding, comparable within an allelic series); in assay [18], 8.15 upbm affinity estimate (log intensity, higher = more binding, comparable within an allelic series). Also, the binding signal in [19] is 12.6 upbm affinity estimate (log intensity, higher = more binding, comparable within an allelic series); in [20], 8.67 upbm affinity estimate (log intensity, higher = more binding, comparable within an allelic series).
On to AGTAATTA, for which the binding signal in [1] is 13 upbm affinity estimate (log intensity, higher = more binding, comparable within an allelic series); in assay [2], 12.7 upbm affinity estimate (log intensity, higher = more binding, comparable within an allelic series); in assay [3], 13.8 upbm affinity estimate (log intensity, higher = more binding, comparable within an allelic series); in assay [4], 13.1 upbm affinity estimate (log intensity, higher = more binding, comparable within an allelic series); in assay [5] it was 13.4 upbm affinity estimate (log intensity, higher = more binding, comparable within an allelic series); in assay [6], 12.2 upbm affinity estimate (log intensity, higher = more binding, comparable within an allelic series). In addition, the binding signal in [7] was 8.6 upbm affinity estimate (log intensity, higher = more binding, comparable within an allelic series); in [8] it was 10 upbm affinity estimate (log intensity, higher = more binding, comparable within an allelic series); in [9], 11.8 upbm affinity estimate (log intensity, higher = more binding, comparable within an allelic series); in assay [10], 12.8 upbm affinity estimate (log intensity, higher = more binding, comparable within an allelic series); in [11] it was 11.9 upbm affinity estimate (log intensity, higher = more binding, comparable within an allelic series); in assay [12], 9.52 upbm affinity estimate (log intensity, higher = more binding, comparable within an allelic series). The binding signal in assay [13] is 11.9 upbm affinity estimate (log intensity, higher = more binding, comparable within an allelic series); in [14], 11 upbm affinity estimate (log intensity, higher = more binding, comparable within an allelic series); in [15] it was 11.6 upbm affinity estimate (log intensity, higher = more binding, comparable within an allelic series); in assay [16] it was 10.6 upbm affinity estimate (log intensity, higher = more binding, comparable within an allelic series); in assay [17], 7.94 upbm affinity estimate (log intensity, higher = more binding, comparable within an allelic series); in [18], 8.09 upbm affinity estimate (log intensity, higher = more binding, comparable within an allelic series). For the same sequence, the binding signal in assay [19] was 12.7 upbm affinity estimate (log intensity, higher = more binding, comparable within an allelic series); in assay [20], 8.73 upbm affinity estimate (log intensity, higher = more binding, comparable within an allelic series).
On to AATTAATA, for which the binding signal in [1] was 12.2 upbm affinity estimate (log intensity, higher = more binding, comparable within an allelic series); in [2], 12 upbm affinity estimate (log intensity, higher = more binding, comparable within an allelic series); in assay [3], 13.4 upbm affinity estimate (log intensity, higher = more binding, comparable within an allelic series); in assay [4], 12.1 upbm affinity estimate (log intensity, higher = more binding, comparable within an allelic series); in assay [5] it was 12.5 upbm affinity estimate (log intensity, higher = more binding, comparable within an allelic series); in assay [6] it was 11.8 upbm affinity estimate (log intensity, higher = more binding, comparable within an allelic series). For the same sequence, the binding signal was 8.72 upbm affinity estimate (log intensity, higher = more binding, comparable within an allelic series) in assay [7]; 9.56 upbm affinity estimate (log intensity, higher = more binding, comparable within an allelic series) in assay [8]; 11.6 upbm affinity estimate (log intensity, higher = more binding, comparable within an allelic series) in assay [9]; 12.5 upbm affinity estimate (log intensity, higher = more binding, comparable within an allelic series) in assay [10]; 11.3 upbm affinity estimate (log intensity, higher = more binding, comparable within an allelic series) in assay [11]; 9.32 upbm affinity estimate (log intensity, higher = more binding, comparable within an allelic series) in assay [12]. The binding signal is 11.4 upbm affinity estimate (log intensity, higher = more binding, comparable within an allelic series) in assay [13]; 10.7 upbm affinity estimate (log intensity, higher = more binding, comparable within an allelic series) in assay [14]; 10.8 upbm affinity estimate (log intensity, higher = more binding, comparable within an allelic series) in assay [15]; 10.3 upbm affinity estimate (log intensity, higher = more binding, comparable within an allelic series) in assay [16]; 8.02 upbm affinity estimate (log intensity, higher = more binding, comparable within an allelic series) in assay [17]; 8.27 upbm affinity estimate (log intensity, higher = more binding, comparable within an allelic series) in [18]. Further, the binding signal in [19] is 12.3 upbm affinity estimate (log intensity, higher = more binding, comparable within an allelic series); in assay [20], 8.82 upbm affinity estimate (log intensity, higher = more binding, comparable within an allelic series).
Turning to AATTAATC, the binding signal was 11.9 upbm affinity estimate (log intensity, higher = more binding, comparable within an allelic series) in assay [1]; 11.9 upbm affinity estimate (log intensity, higher = more binding, comparable within an allelic series) in assay [2]; 13.2 upbm affinity estimate (log intensity, higher = more binding, comparable within an allelic series) in assay [3]; 12 upbm affinity estimate (log intensity, higher = more binding, comparable within an allelic series) in assay [4]; 12.3 upbm affinity estimate (log intensity, higher = more binding, comparable within an allelic series) in assay [5]; 11.9 upbm affinity estimate (log intensity, higher = more binding, comparable within an allelic series) in [6]. The binding signal in assay [7] was 8.39 upbm affinity estimate (log intensity, higher = more binding, comparable within an allelic series); in [8], 9.4 upbm affinity estimate (log intensity, higher = more binding, comparable within an allelic series); in assay [9] it was 11.6 upbm affinity estimate (log intensity, higher = more binding, comparable within an allelic series); in assay [10], 12.5 upbm affinity estimate (log intensity, higher = more binding, comparable within an allelic series); in [11], 11.2 upbm affinity estimate (log intensity, higher = more binding, comparable within an allelic series); in assay [12] it was 9.36 upbm affinity estimate (log intensity, higher = more binding, comparable within an allelic series). Also, the binding signal in assay [13] is 11.1 upbm affinity estimate (log intensity, higher = more binding, comparable within an allelic series); in assay [14] it was 10.6 upbm affinity estimate (log intensity, higher = more binding, comparable within an allelic series); in assay [15] it was 10.7 upbm affinity estimate (log intensity, higher = more binding, comparable within an allelic series); in [16], 10.2 upbm affinity estimate (log intensity, higher = more binding, comparable within an allelic series); in [17], 7.81 upbm affinity estimate (log intensity, higher = more binding, comparable within an allelic series); in assay [18], 7.79 upbm affinity estimate (log intensity, higher = more binding, comparable within an allelic series). Also, the binding signal in [19] is 12.3 upbm affinity estimate (log intensity, higher = more binding, comparable within an allelic series); in [20] it was 8.52 upbm affinity estimate (log intensity, higher = more binding, comparable within an allelic series).

(Values after article PMC11006913.)
